Assay [1] is described as follows: HPAF-II 24hr Apoptosis Induction qHTS against the NCATS CANVASS Library (AID 1347356). Also: 0% is about no effect. An outline of the steps:
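Luminescent caspase-3/7 signal (DEVD substrate, Caspase-Glo) served as read-out, taken 15 min after reagent addition to HPAF-II cells exposed 24 h to compounds.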
On the technique in general: In qHTS, concentration-response curves come from the screen itself.

Assay [2] in a line: HEK293 18hr Apoptosis Induction qHTS against the NCATS CANVASS Library (AID 1347357). Also: 0% is about no effect. An outline of the steps: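 HEK293 cells (500/well, DMEM + 10% FBS) treated with an 11-point series for 18 h at 37 degrees C. Caspase-3/7 activity read by Caspase-Glo luminescence after 15 min at room temperature.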
Assay [3] is described as follows: HEK293 24hr Apoptosis Induction qHTS against the NCATS CANVASS Library (AID 1347359). Also: 0% is about no effect. An outline of the steps: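 HEK293 cells (500/well, DMEM + 10% FBS) were exposed to compounds in an 11-point series for 24 hours at 37 degrees C, then caspase-3/7 activity was read by Caspase-Glo DEVD luciferase luminescence after 15 min.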
Assay [4] in a line: HPAF-II 18hr Apoptosis Induction qHTS against the NCATS CANVASS Library (AID 1347360). Also: 0% is about no effect. An outline of the steps: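 HPAF-II cells at 500/well were exposed for 18 h at 37 C to an 11-point compound series. Caspase-3/7 activity was read by Caspase-Glo luminescence after 15 min at RT.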
Assay [5] concerns the target Luciferin 4-monooxygenase (Photinus pyralis) (UniProt P08659). Description: Firefly luciferase counterscreen qHTS: Assay Interference Panel against the NCATS CANVASS Library (AID 1347363). Also: 0% is about no effect. An outline of the steps:
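Purified P. pyralis luciferase was added to compounds (11-point series) preincubated 15 min at room temperature with substrate containing 0.013 mM D-luciferin and 0.013 mM ATP; luminescence was read after 5 min.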
In general terms: Counterscreens check selectivity or assay interference.

A short description of assay [6]: qHTS for ATAD5 Agonist screened against the NCATS CANVASS Library (AID 1347367).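 Also: luciferase reporter driven by ATAD5 which rises upon DNA damage; 0% is about no effect.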 An outline of the steps:
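Luciferase reporter under ATAD5 control, stably integrated in HEK293T cells (2000/well). Compounds (11 points) incubated 16 h at 37C; viability read first by CellTiter-Fluor, then luminescence reporting ATAD5 activation. MMS positive control.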

Assay [7] is described as follows: MCF7 Cancer Cell Toxicity qHTS against the NCATS CANVASS Library (AID 1347369). The gist of the method: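 MCF7 cells (500/well) were exposed 72 h at 37 °C to compounds in an 11-point series. Viability was read as ATP content by CellTiterGlo luminescence.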
Assay [8] deals with Nuclear receptor subfamily 1 group I member 3 (Homo sapiens) (UniProt Q14994). The assay can be described thus: qHTS for Constitutive Androstane Receptor (CAR) Antagonist screened against the NCATS CANVASS Library (AID 1347372). Also: potency is read from the fitted curve at half-maximal effect.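 As to activity change, negative = inhibition: cells stimulated with 50 nM CITCO agonist so inhibition reflects antagonism; % is scaled to controls: 0 for no effect and ±100 for the full control effect.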 An outline of the steps: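 HepG2 cells stably carrying hCAR and a CYP2B6-2.2kb luciferase reporter were exposed to compounds plus 50 nM CITCO for 24hr at 37C. CAR activity was read by ONE-Glo luminescence, with viability measured first by CellTiter-Fluor.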

The target is the same in assay [9]. The assay can be described thus: qHTS for Constitutive Androstane Receptor (CAR) Agonist screened against the NCATS CANVASS Library (AID 1347373).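 Also: every well also contained 1.5 µM PK11195 alongside the test compound; 0% is about no effect.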 The gist of the method:
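HepG2-hCAR-CYP2B6 cells, 2500/well, attached 4hr; cpd + PK11195 1.5uM final; 24hr 37C 5% CO2. CellTiter-Fluor viability read, then ONE-Glo luminescence for CAR activation.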

Assay [10] in a line: 10-beta competent E. coli microbial cell viability qHTS against the NCATS CANVASS Library (AID 1347376). Also: 0% is about no effect. An outline of the steps: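 E. coli 10-beta, 0.2 OD; cpds 11-pt; o/n 37C, 5% CO2; BacTiter-Glo 20 min RT; luminescence (ATP) = viable cells. Daunomycin ctrl.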
Assay [11] is described as follows: qHTS for H2AX Agonists against the NCATS CANVASS Library (AID 1347378). Also: 0% is about no effect. An outline of the steps:
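CHO-K1 cells (1000/well, overnight at 37C) exposed to compounds at several concentrations for 3 hr at 37C, 0.76% DMSO final. Lysates read by TR-FRET (phospho-H2AX S139 Eu-cryptate antibody / H2AX-d2 antibody) after 24 hr at room temperature; 665/615 nm ratio.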

The nature of assay [12]: Inflammasome Signaling qHTS Counterscreen: IL-1-beta AlphaLISA counterscreen against the NCATS CANVASS Library (AID 1347381).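 Also: cell-free check with purified IL-1β in medium and no THP-1 cells; 0% is about no effect.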 An outline of the steps:
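Cell-free interference check: compounds added to medium spiked with 4 pg purified IL-1β. Anti-IL-1β acceptor beads (6 ug/mL) with 0.6 nM biotinylated antibody added for 1 h at RT, then streptavidin donor beads (24 ug/mL) for 30 min in the dark. AlphaLISA read at 680/615 nm.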

Assay [13] is described as follows: Cytotoxicity qHTS for assessment of Hepg2 cells membrane integrity screened against the NCATS CANVASS Library (AID 1347387). The gist of the method:
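qHTS, 11-pt conc. series, 0.59 nM - 46 uM final; HepG2 2000 cells/well, overnight attachment; 5 hr compound exposure 37C/5% CO2; CytoTox-ONE, 10 min RT; fluorescence ex560/em590 = LDH from damaged membranes.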

The nature of assay [14]: qHTS to identify inhibitors of the type 1 interferon - major histocompatibility complex class I in skeletal muscle: primary screen against the NCATS Mechanism Interrogation Plate v5.0 (MIPE) Libary (AID 1347411). Also: potency is read from the fitted curve at half-maximal effect; nearly all actives have a fitted effect of over 65% in size. An outline of the steps:
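Luminescence from HiBiT-tagged endogenous HLA-B*08:01 served as the MHC class I read-out. CRISPR-engineered C25cl48 human myoblasts received 4.0 ng/ml IFN-beta plus compound for 24 hrs, with an 11-point, 1:3 series topping at 46 uM final.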

Assay [15] can be described thus: Primary qHTS for inhibitors of nuclear receptor binding SET domain protein 2 (NSD2) in an isogenic RCH-ACV NSD2 p.E1099K mutant (9B) (AID 1645876). Also: nearly all actives have a fitted effect of over 70% in size. Also: potency is read from the fitted curve at half-maximal effect.
Assay [16] is described as follows: Primary qHTS for inhibitors of nuclear receptor binding SET domain protein 2 (NSD2) in an RCH-ACV wild type WT cells (2C) (AID 1645877). Also: nearly all actives have a fitted effect of over 70% in size. Also: potency is read from the fitted curve at half-maximal effect.
Assay [17] deals with Glutathione peroxidase 1 (Homo sapiens) (UniProt P07203). The assay can be described thus: Primary qHTS Assay for Inhibitors of Recombinant Selenoprotein Glutathione Peroxidase 1 (GPX1) (AID 1845191). Also: nearly all actives have a fitted effect of over 65% in size. An outline of the steps:
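Recombinant GPX1 (10 nM final) was preincubated with compound for 30 min at room temperature, then reacted with 1 mM GSH, 0.5 mM CHP, 0.5 mM NADPH and 100 nM glutathione reductase; NADPH fluorescence (340/450 nm) was read at 0 and 15 min.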

Assay [18] deals with Phospholipid hydroperoxide glutathione peroxidase GPX4 (Homo sapiens) (UniProt P36969). The assay can be described thus: Primary qHTS Assay for Inhibitors of Recombinant Selenoprotein Glutathione Peroxidase 4 (GPX4) (AID 1845192). Also: nearly all actives have a fitted effect of over 65% in size. As to activity change, negative = inhibition: % is scaled to controls: 0 for no effect and ±100 for the full control effect. The note with it: outcome: dose series up to 50 µM unless noted. An outline of the steps:
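GR-coupled readout: 100 nM GR, 1 mM GSH, 0.5 mM NADPH; NADPH fluorescence (ex 340/em 450 nm) read at t=0 and after 15 min RT. GPX4 200 nM, preincubated 30 min with compound; substrate 0.5 mM CHP.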

Assay [19] in a line: qHTS drug screen for cell cycle checkpoint inhibitors in PARPi-resistant BRCA-mutant ovarian cancer cell lines. (AID 1963452; calls by dose curve). Particulars: PEO1/OlaR viability, CellTiter-Glo luminescence, 96 h, stronger effect = lower value. The gist of the method: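 PEO1, PEO4 and PEO1/OlaR ovarian cancer cells, 600 per well, exposed 96 h at 37C to a dilution series. Viability read by CellTiter-Glo luminescence, normalized to DMSO and empty wells; activity summarized as Z-AUC.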

The nature of assay [20]: qHTS assay to identify inhibitors of the type 1 interferon - major histocompatibility complex class I in skeletal muscle: Counter screen cell viability and HiBit confirmation (AID 1347412). Also: potency is read from the fitted curve at half-maximal effect. As to activity change, negative = inhibition: % is scaled to controls: 0 for no effect and ±100 for the full control effect. As to all read-outs here: nearly all actives have a fitted effect of over 60% in size. Particulars: iHSKM muscle cells + IFN-b, HiBiT or CellTiter-Glo, 24 h; for Potency: HiBiT; for activity change, negative = inhibition: Viability, at 45.9 µM (top of the series). The gist of the method: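 CRISPR HLA-B*08:01-HiBit immortalized human myoblasts (C25cl48) stimulated with 4 ng/ml IFN-beta and compounds (12-point 1:3, top 46 uM final) for 24 h at 37 C. Duplicate plates read by HiBit lytic luminescence or CellTiter Glo ATP.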

[21] abbreviates: measured here: PEO1 parental Z-AUC.

Each structure is given as a SMILES string. Inconclusive results are not listed. Calls of active or inactive are those of the source. Unless noted, calls follow the shape of the dose curve; as a rule, active = well fitted curve in the direction sought with a large enough effect; inconclusive = small, poorly fitted or top-dose-only effect, or another doubt; inactive = no such curve, though single readings can be large; an effect the other way counts as inactive or inconclusive.

Chain of Nuclear receptor subfamily 1 group I member 3 (Homo sapiens) (Q14994 whole entry, looked up): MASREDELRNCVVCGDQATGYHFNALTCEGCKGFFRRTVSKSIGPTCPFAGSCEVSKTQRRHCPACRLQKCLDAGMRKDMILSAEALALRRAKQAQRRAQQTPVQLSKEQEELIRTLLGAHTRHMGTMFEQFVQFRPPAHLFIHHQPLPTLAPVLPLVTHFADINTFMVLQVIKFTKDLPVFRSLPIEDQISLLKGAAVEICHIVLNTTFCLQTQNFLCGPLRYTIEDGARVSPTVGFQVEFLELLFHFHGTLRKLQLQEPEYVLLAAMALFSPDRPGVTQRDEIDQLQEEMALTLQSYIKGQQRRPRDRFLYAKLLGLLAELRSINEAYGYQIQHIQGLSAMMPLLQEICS
Chain of Luciferin 4-monooxygenase (Photinus pyralis) (P08659 whole entry, looked up): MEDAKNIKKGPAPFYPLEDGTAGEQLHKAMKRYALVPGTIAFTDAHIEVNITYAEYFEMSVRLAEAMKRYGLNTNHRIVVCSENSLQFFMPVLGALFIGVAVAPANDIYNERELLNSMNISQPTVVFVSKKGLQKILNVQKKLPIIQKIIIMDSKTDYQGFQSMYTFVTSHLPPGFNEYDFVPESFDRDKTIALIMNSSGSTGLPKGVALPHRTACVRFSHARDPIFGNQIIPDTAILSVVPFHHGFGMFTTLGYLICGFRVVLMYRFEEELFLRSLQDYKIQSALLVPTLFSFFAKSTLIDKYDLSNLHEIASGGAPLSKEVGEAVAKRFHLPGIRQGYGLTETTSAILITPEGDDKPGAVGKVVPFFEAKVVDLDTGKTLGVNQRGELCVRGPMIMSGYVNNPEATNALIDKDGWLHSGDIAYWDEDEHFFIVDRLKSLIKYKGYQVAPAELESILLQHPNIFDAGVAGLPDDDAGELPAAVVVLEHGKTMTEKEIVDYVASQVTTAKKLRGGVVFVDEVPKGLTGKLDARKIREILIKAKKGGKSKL
Chain of Glutathione peroxidase 1 (Homo sapiens) (P07203 whole entry, looked up): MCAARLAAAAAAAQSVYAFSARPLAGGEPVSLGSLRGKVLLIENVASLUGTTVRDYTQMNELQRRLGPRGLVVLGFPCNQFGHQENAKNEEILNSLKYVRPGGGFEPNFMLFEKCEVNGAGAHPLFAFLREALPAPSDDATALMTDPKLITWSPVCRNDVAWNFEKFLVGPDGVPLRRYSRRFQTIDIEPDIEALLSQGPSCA
Chain of Phospholipid hydroperoxide glutathione peroxidase GPX4 (Homo sapiens) (P36969 whole entry, looked up): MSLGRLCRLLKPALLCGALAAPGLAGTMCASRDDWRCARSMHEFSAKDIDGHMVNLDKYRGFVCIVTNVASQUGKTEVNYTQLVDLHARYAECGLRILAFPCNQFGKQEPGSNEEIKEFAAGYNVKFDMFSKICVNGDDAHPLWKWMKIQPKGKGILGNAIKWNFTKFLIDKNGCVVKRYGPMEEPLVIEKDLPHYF

Consider `C/C(=C\[C@H](C)C(=O)C[C@H](O)CC1CC(=O)NC(=O)C1)[C@@H]1OC(=O)CCCC/C=C/[C@@H](O)C[C@@H]1C`, for which the outcome in assay [1], in [10], in [12] and in assay [13] was inactive. In addition, the Potency entry in assay [2], in assay [3], in [4], in assay [5], in assay [6] and in assay [7] was “inactive” throughout. Further, the Potency result in assay [9] and in assay [11] was “inactive” in each case. Moreover, the Potency in assay [8] was 14800 nM (active).

Consider `C/C=C/c1cc2c(c(=O)o1)C(=O)[C@@H](O)[C@H](C)O2`, for which the molecule was called inactive in assay [1], in assay [10], in assay [12] and in [13]. Further, the Potency entry in [3], in assay [4], in assay [5], in assay [6], in assay [7] and in [9] was “inactive” each time.

`CC1=C[C@H]2[C@H]3C(=O)C(c4ccc(O)cc4)=C[C@@]3(c3ccc(O)cc3)[C@@H]1C(=O)[C@]2(C)O`: the call in assay [1], in [10], in assay [12] and in assay [13] was inactive. Besides, the Potency entry in assay [2], in assay [3], in assay [4], in assay [5], in [6] and in assay [7] was “inactive” in each case. Besides, the Potency entry in assay [9] and in [11] was “inactive” throughout. In addition, in assay [8], the Potency was 933 nM (active).

Take `C/C(=C\[C@H](C)C(=O)/C=C/CC1CC(=O)NC(=O)C1)[C@@H]1OC(=O)CCCC/C=C/[C@H](O)[C@@H](O)[C@@H]1C`: the result in [1], in [10], in assay [12] and in assay [13] was inactive. Also, the Potency result in [2], in assay [3], in assay [4], in assay [5], in assay [6] and in [7] was “inactive” throughout. In addition, the Potency result in assay [8], in assay [9] and in assay [11] was “inactive” throughout.

As to `C=C[C@]1(C)CC[C@@H]([C@H](C)C(=O)/C=C/C(C)(C)O)O1`, the molecule was called inactive in assay [1], in assay [10], in assay [12] and in assay [13]. In addition, the Potency entry in [2], in [3], in assay [4], in assay [5], in assay [6] and in [7] was “inactive” each time. The Potency entry in assay [8] and in assay [11] was “inactive” each time.

In the case of `CC1=C2[N-][C@H]([C@H](CC(N)=O)[C@@]2(C)CCC(=O)NC[C@@H](C)OP(=O)([O-])O[C@H]2[C@@H](O)[C@@H](n3cnc4cc(C)c(C)cc43)O[C@@H]2CO)[C@]2(C)N=C(C(C)=C3N=C(C=C4N=C1[C@@H](CCC(N)=O)C4(C)C)[C@@H](CCC(N)=O)[C@]3(C)CC(N)=O)[C@@H](CCC(N)=O)[C@]2(C)CC(N)=O.O.[Co+2]`, the figures for the Potency in assay [14] and in assay [20] were 8290 nM (active) and 14000 nM (active), respectively. Besides, the Potency entry in [15], in assay [16], in assay [17] and in assay [18] was “inactive” throughout. Moreover, the Z-AUC in [19] is -0.864 (inactive); in assay [19] (setting [21]), 0.932; in assay [19] (measured here: PEO4 Z-AUC), 0.294. Besides, in [20], the activity change, negative = inhibition was -18.1% (inactive).

Turning to `Cc1ccc(NC(=O)NCc2ccc3c(c2)CN(C2CCC(=O)NC2=O)C3=O)cc1Cl` (stereo unspecified), the Potency was 14.7 nM (active) in assay [14], 1.5 nM (active) in [15], 1.2 nM (active) in assay [16] and 7.9 nM (active) in [20]. Moreover, the Potency entry in assay [17] and in [18] was “inactive” in each case. Moreover, the Z-AUC was -3.37 (inactive) in assay [19], -3.53 in assay [19] (setting [21]) and -3.45 in assay [19] (measured here: PEO4 Z-AUC). The activity change, negative = inhibition in assay [20] is -11.6% (inactive).

The values above are taken from PubChem BioAssay (NCATS).
